Laboratory results as given in PubChem BioAssay (NCATS).
Unmarked numbers belong to inactive results. Records with an inconclusive call do not appear. A call without a number means that no potency is given here. Activity calls are given as the source filed them. The call rests on the fitted dose curve; in most records, active means well fitted curve in the direction sought with a large enough effect; inconclusive means small, poorly fitted or top-dose-only effect, or another doubt; inactive means no such curve, though single readings can be large; an effect the other way counts as inactive or inconclusive.

Experiments:
[1] = Cellular Toxicity (caspase-3) Mesangial (AID 660); settings: mesangial cells, normalized: DMSO 0%, 100 µM tamoxifen 100%; at 91.7 µM (top of the series);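 further: combined caspase 3 and 7 activity read by Caspase-Glo luminescence; cells exposed to compound for 16 h before the caspase read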
Outline: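 Caspase 3/7 activation measured by Caspase-Glo 3/7 luminescence (20 min, room temperature) following 16 h exposure of mesangial cells (1000/well); AC50 from Hill-equation fit, normalized to DMSO and 100 uM tamoxifen.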

[2] = Cellular Toxicity (caspase-3) SK-N-SH (AID 661);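 further: cells exposed to compound for 16 hours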
Outline: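 Caspase 3/7 activation was read by luminogenic substrate cleavage after 16 hour treatment of SK-N-SH cells. Signal was scaled between DMSO and 10 uM staurosporine, and concentration-response data were fitted with the Hill equation for AC50.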

[3] = Cellular Toxicity (caspase-3) Hek293 (AID 664); settings: HEK293 caspase-3 activation, DMSO = 0%, 100 µM tamoxifen = 100%; at 92.2 µM (top of the series);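 further: cells exposed to compound for 16 h at 37 °C before readout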
Outline: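 Concentration-response qHTS: caspase 3/7 activation measured by luminescent aminoluciferin substrate cleavage after 16 h compound exposure of Hek 293 cells. AC50 from Hill equation, with DMSO as basal and 100 uM tamoxifen as 100%.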

[4] = Cellular Toxicity (caspase-3) N2a (AID 665);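 further: compound exposure lasted 16 h at 37 °C before readout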
Outline: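 Caspase-3/7 activation measured as luminescence from Caspase-Glo reagent (1 h, room temperature) after 16 h compound exposure of mouse N2a cells. AC50 values from Hill-equation concentration-response, scaled between DMSO and 10 uM staurosporine.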

[5] = Cellular Toxicity (caspase-3) NIH 3T3 (AID 666);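 further: caspase signal read after 16 h compound exposure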
Outline: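 Caspase-Glo 3/7 luminescence reported caspase activation in 1000 NIH 3T3 cells/well after 16 h compound exposure at 37 C. DMSO set basal and 100 uM tamoxifen set 100% stimulation; concentration-response modeled with the Hill equation for AC50.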

[6] = Cellular Toxicity (caspase-3) Renal Proximal Tubule (AID 667); settings: Potency: caspase-3 activation;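 further: cells exposed to compound for 16 hours at 37 °C before detection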
Outline: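 AC50 derived by standard Hill fit of concentration-response data, normalized between DMSO basal and 10 uM staurosporine as 100% stimulation. Cells: primary rat kidney proximal tubule, 16 h treatment at 37 °C.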

[7] = target: Cytochrome P450 3A4 (Homo sapiens) (UniProt P08684); assay: qHTS Assay for Inhibitors and Substrates of Cytochrome P450 3A4 (AID 884); further: nearly all actives have a fitted effect of over 50% in size
Sequence of Cytochrome P450 3A4 (Homo sapiens) (P08684 whole entry, looked up): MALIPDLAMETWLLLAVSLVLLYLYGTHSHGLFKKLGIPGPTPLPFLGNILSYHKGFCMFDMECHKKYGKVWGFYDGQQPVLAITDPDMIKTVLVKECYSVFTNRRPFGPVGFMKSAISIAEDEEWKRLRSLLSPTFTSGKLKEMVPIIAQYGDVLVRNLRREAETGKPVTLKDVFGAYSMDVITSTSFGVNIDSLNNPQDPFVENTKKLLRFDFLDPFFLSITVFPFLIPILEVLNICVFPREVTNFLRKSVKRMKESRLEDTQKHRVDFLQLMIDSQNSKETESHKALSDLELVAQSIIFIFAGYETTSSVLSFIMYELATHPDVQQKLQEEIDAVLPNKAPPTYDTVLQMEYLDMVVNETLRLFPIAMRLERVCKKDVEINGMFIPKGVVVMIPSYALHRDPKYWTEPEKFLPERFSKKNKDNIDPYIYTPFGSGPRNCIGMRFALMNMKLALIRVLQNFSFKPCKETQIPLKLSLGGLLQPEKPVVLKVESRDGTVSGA
Outline: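 Luminescent readout of luciferin produced by CYP3A4 (20 nM) dealkylation of Luciferin-PPXE, 25 uM (its KM). NADPH-driven reaction ran 60 min at RT after 10 min compound preincubation; data scaled to 57 uM ketoconazole as 100% inhibition.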

[8] = Cell Viability - LYMP2-001 (AID 921); further: nearly all actives have a fitted effect of over 70% in size; further: potency means the concentration at half of the fitted maximal effect
Outline: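 Steps: seed 2500 lymphoblastoid cells/well; 5 hr, 37 C; add compound; 24 hr, 37 C; CellTiter-Glo reagent, 30 min room temperature; read luminescence. Concentration-response modeled by Hill equation for AC50.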

[9] = MultiTox-Fluor Cytotoxicity Assay - LYMP1-001 - Dead Cells (AID 946)
Outline: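 AC50 from Hill fit of concentration-response; data normalized to DMSO (basal) and 15 uM tetraoctylammonium bromide (100%). LYMP1-001 lymphoblastoid cells, 2500/well, 16 hr compound at 37 C; dead-cell protease fluorescence, Ex/Em 485/520.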

[10] = MultiTox-Fluor Cytotoxicity Assay - LYMP1-001 - Live Cells (AID 947)
[11] = Cell Viability - LYMP1-002 - Assay at 16 hr (AID 948)
Outline: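 Seed 2500 LYMP1-002 cells per well in complete medium and hold 5 hr at 37 C. Add compound across a concentration series and incubate 16 hr at 37 C. Add CellTiter-Glo, wait 30 min at room temperature, read luminescence.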

[12] = MultiTox-Fluor Cytotoxicity Assay - LYMP1-002 - Live Cells (AID 955);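 further: cells exposed to compound for 16 hours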
Outline: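 After 16 h compound exposure at 37 C, live LYMP1-002 lymphoblastoid cells (2500/well) were quantified by cleavage of cell-permeant GF-AFC substrate, read at 405/510 nm after 60 min. Concentration-response fitted with Hill equation for AC50.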

[13] = MultiTox-Fluor Cytotoxicity Assay - LYMP1-003 - Dead Cells (AID 961); further: nearly all actives have a fitted effect of over 70% in size
Outline: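 Human lymphoblastoid LYMP1-003 cells (2500/well) were treated with compounds for 16 hr at 37 C in complete medium. Dead-cell protease release was read by bis-AAF-R110 fluorescence (Ex/Em 485/520). AC50 came from Hill fits, normalized to DMSO and 15 uM tetraoctylammonium bromide.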

[14] = MultiTox-Fluor Cytotoxicity Assay - LYMP1-003 - Live Cells (AID 962);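 further: cells exposed to compound for 16 hours at 37 °C; cytotoxic hits lower the live-cell protease signal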
Outline: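 Live-cell protease activity (GF-AFC substrate, 405/510 nm, 60 min at room temperature) after 16 h, 37 C compound exposure of human lymphoblastoid LYMP1-003 cells; concentration-response fitted to the Hill equation for AC50.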

[15] = Cell Viability - LYMP1-003 - Assay at 24 hr (AID 963)
Outline: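 Concentration-response qHTS: ATP loss measured by CellTiter-Glo luminescence after 24 h compound exposure at 37 C. Cells were LYMP1-003 human lymphoblastoid, 2500 per well. AC50 derived via standard Hill equation modeling.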

[16] = Cell Viability - LYMP2-003 (AID 965);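 further: cells exposed to compounds for 24 h before reading; nearly all actives have a fitted effect of over 50% in size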
Outline: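 Seed 2500 lymphoblastoid cells/well; incubate 5 hr, 37 C; add compounds; incubate 24 hr, 37 C; add CellTiter-Glo, 30 min RT; read luminescence. AC50 from Hill fit.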

[17] = MultiTox-Fluor Cytotoxicity Assay - LYMP1-002 - Dead Cells (AID 960); further: nearly all actives have a fitted effect of over 60% in size
Outline: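 Dead-cell fluorescence (Ex/Em 485/520) after 16 h compound exposure at 37 C of LYMP1-002 lymphoblastoid cells in complete medium; AC50 by Hill equation, with data scaled between DMSO and 15 uM tetraoctylammonium bromide.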

[18] = Cell Viability - LYMP1-003 - Assay at 40 hr (AID 964); further: nearly all actives have a fitted effect of over 60% in size
Outline: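 Viability is taken as cellular ATP, read by CellTiter-Glo luminescence after 40 h of compound exposure at 37 C. Cells: human lymphoblastoid line LYMP1-003 at 2500/well; AC50 values derived by Hill-equation fitting of concentration-response data.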

[19] = target: Cytochrome P450 3A4 (Homo sapiens) (UniProt P08684); assay: qHTS Assay for Activators of Cytochrome P450 3A4 (AID 885); further: nearly all actives have a fitted effect of over 65% in size
Outline: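 CYP3A4 activity: Luciferin-PPXE O-dealkylation, 25uM substrate, 200mM KPO4, RT throughout. Read-out is luciferase luminescence; higher values reflect activation.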

SMILES: Cc1cccc(C)c1O
- caspase-3 activation [1]: -0.0557%
- outcome [2]: inactive
- caspase-3 activation [3]: -3.44%
- outcome [4]: inactive
- outcome [5]: inactive
- Potency [6]: inactive
- Potency [7]: inactive
- Potency [8]: inactive
- outcome [9]: inactive
- outcome [10]: inactive
- outcome [11]: inactive
- outcome [12]: inactive
- Potency [13]: inactive
- Potency [14]: inactive
- Potency [15]: inactive
- Potency [16]: inactive

SMILES: CCCC(Cl)CCCC(Cl)CCC(Cl)CCC(Cl)CCC(Cl)CCCC(Cl)CCC (stereo not drawn)
- caspase-3 activation [1]: 1.24%
- outcome [2]: inactive
- caspase-3 activation [3]: -1.03%
- outcome [4]: inactive
- outcome [5]: inactive
- Potency [6]: inactive
- Potency [7]: inactive
- Potency [8]: inactive
- outcome [9]: inactive
- outcome [10]: inactive
- outcome [11]: inactive
- outcome [12]: inactive
- outcome [17]: inactive
- Potency [13]: inactive
- Potency [14]: inactive
- Potency [15]: inactive
- Potency [18]: inactive
- Potency [16]: inactive

SMILES: S=C([S-])NCCNC(=S)[S-].[Zn+2]
- caspase-3 activation [1]: -0.549%
- outcome [2]: inactive
- caspase-3 activation [3]: 3%
- outcome [4]: inactive
- outcome [5]: inactive
- Potency [6]: inactive
- outcome [19]: inactive
- Potency [8]: inactive
- outcome [11]: inactive
- outcome [12]: inactive
- outcome [17]: inactive
- Potency [13]: inactive
- Potency [14]: inactive
- Potency [15]: inactive
- Potency [18]: inactive

SMILES: CCCCC/C=C/C=C/C=O
- caspase-3 activation [1]: 0.621%
- outcome [2]: inactive
- caspase-3 activation [3]: 163% (active)
- outcome [4]: inactive
- outcome [5]: inactive
- Potency [7]: inactive
- Potency [8]: 50.1 µM (active)
- outcome [9]: inactive
- outcome [10]: inactive
- outcome [11]: inactive
- outcome [12]: inactive
- Potency [13]: inactive
- Potency [14]: inactive
- Potency [15]: inactive
- Potency [18]: inactive

SMILES: O=C(O)c1ccccc1Cl
- caspase-3 activation [1]: -0.834%
- outcome [2]: inactive
- caspase-3 activation [3]: -0.14%
- outcome [4]: inactive
- outcome [5]: inactive
- Potency [6]: inactive
- Potency [8]: inactive
- outcome [9]: inactive
- outcome [11]: inactive
- outcome [12]: inactive
- outcome [17]: inactive
- Potency [13]: inactive
- Potency [14]: inactive
- Potency [15]: inactive
- Potency [18]: inactive
- Potency [16]: inactive

SMILES: COc1cccc2sc(N)nc12
- caspase-3 activation [1]: 1.13%
- outcome [2]: inactive
- caspase-3 activation [3]: -1.25%
- outcome [4]: inactive
- outcome [5]: inactive
- outcome [19]: inactive
- Potency [8]: inactive
- outcome [9]: inactive
- outcome [10]: inactive
- outcome [11]: inactive
- outcome [12]: inactive
- Potency [13]: inactive
- Potency [14]: inactive
- Potency [15]: inactive
- Potency [18]: inactive
- Potency [16]: inactive

SMILES: C/C=C(/C)C#N
- caspase-3 activation [1]: -0.503%
- outcome [2]: inactive
- caspase-3 activation [3]: 0.51%
- outcome [4]: inactive
- outcome [5]: inactive
- Potency [6]: inactive
- Potency [7]: inactive
- Potency [8]: inactive
- outcome [9]: inactive
- outcome [10]: inactive
- outcome [11]: inactive
- outcome [12]: inactive
- outcome [17]: inactive
- Potency [14]: inactive
- Potency [15]: inactive
- Potency [18]: inactive

SMILES: Nc1ccc([N+](=O)[O-])c(N)c1
- caspase-3 activation [1]: -0.0443%
- outcome [2]: inactive
- caspase-3 activation [3]: -0.316%
- outcome [4]: inactive
- outcome [5]: inactive
- Potency [6]: inactive
- Potency [7]: inactive
- Potency [8]: inactive
- outcome [9]: inactive
- outcome [10]: inactive
- outcome [11]: inactive
- outcome [12]: inactive
- Potency [14]: inactive
- Potency [15]: inactive
- Potency [18]: inactive

SMILES: CNc1ccccc1
- caspase-3 activation [1]: 1.7%
- outcome [2]: inactive
- caspase-3 activation [3]: -1.03%
- outcome [4]: inactive
- outcome [5]: inactive
- Potency [6]: inactive
- Potency [7]: inactive
- Potency [8]: inactive
- outcome [9]: inactive
- outcome [10]: inactive
- outcome [11]: inactive
- outcome [12]: inactive
- outcome [17]: inactive
- Potency [13]: inactive
- Potency [14]: inactive
- Potency [18]: inactive
- Potency [16]: inactive

SMILES: O=[N+]([O-])c1ccc(NCCO)c(OCCO)c1
- caspase-3 activation [1]: 0.383%
- outcome [2]: inactive
- caspase-3 activation [3]: 0.203%
- outcome [4]: inactive
- outcome [5]: inactive
- Potency [6]: inactive
- Potency [7]: inactive
- Potency [8]: inactive
- outcome [9]: inactive
- outcome [10]: inactive
- outcome [11]: inactive
- outcome [12]: inactive
- Potency [13]: inactive
- Potency [14]: inactive
- Potency [15]: inactive
- Potency [18]: inactive

SMILES: O=C(O)CCSSCCC(=O)O
- caspase-3 activation [1]: -0.167%
- outcome [2]: inactive
- caspase-3 activation [3]: -0.885%
- outcome [4]: inactive
- outcome [5]: inactive
- Potency [6]: inactive
- Potency [7]: inactive
- Potency [8]: inactive
- outcome [9]: inactive
- outcome [10]: inactive
- outcome [11]: inactive
- outcome [12]: inactive
- outcome [17]: inactive
- Potency [13]: inactive
- Potency [14]: inactive
- Potency [15]: inactive
- Potency [18]: inactive
- Potency [16]: inactive
